Our source for the Percent Effect values is ChEMBL document CHEMBL3988442, “University of Dundee, Small-Polar-MMV Screening Library” (2021).

Results with a measured potency or affinity are listed apart.

For the test, the target named is Protein translocase subunit SecA (Escherichia coli (strain K12)) (UniProt P10408). The experiment in a line: Assay to Identify E. coli SecA ATPase Inhibitors. Format: functional. Also on record: scale not given: direction of the effect not stated beside the values. Conditions: 30 µM.
Protein translocase subunit SecA (Escherichia coli (strain K12)), sequence (P10408 whole entry): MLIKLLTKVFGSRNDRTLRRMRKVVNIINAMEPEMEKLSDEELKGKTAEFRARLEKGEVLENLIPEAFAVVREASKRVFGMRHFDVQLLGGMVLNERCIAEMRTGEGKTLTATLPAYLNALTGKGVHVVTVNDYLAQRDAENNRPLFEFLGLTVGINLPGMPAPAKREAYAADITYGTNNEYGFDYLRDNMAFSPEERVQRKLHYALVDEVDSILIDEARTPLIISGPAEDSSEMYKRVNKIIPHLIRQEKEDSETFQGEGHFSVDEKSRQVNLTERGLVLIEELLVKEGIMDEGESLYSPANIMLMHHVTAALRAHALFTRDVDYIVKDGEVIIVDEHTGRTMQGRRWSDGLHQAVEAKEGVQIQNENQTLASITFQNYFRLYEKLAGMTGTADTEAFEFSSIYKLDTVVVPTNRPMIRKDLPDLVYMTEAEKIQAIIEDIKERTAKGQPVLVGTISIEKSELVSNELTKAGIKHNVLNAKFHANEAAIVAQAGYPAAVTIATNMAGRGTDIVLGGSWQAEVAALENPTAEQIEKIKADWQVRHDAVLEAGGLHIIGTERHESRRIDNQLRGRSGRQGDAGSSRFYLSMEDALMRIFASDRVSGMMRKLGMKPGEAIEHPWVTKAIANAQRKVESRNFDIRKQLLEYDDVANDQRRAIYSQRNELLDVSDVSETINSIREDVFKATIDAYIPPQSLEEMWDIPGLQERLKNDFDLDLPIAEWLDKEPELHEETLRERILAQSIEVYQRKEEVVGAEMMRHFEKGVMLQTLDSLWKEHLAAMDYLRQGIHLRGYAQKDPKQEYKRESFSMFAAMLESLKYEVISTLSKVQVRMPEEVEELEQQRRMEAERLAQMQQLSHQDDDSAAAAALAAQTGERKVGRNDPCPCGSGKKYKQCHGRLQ
As for `O=C1COC2(CCN(C(=O)c3ccco3)CC2)CN1Cc1ccccn1`, the Percent Effect is -3.84%.

As for `Cc1ccn(-c2cccc(C(=O)N3CCCC(n4ccnc4C)C3)c2)n1` (stereo not given), the Percent Effect is -0.853%.

In the case of `Cc1ccoc1-c1nnc(CN2CCn3c(nnc3C3CC3)C2)o1`, the Percent Effect was -3.51%.

Turning to `CC(=O)N1CCCC1c1csc(Nc2cnccn2)n1` (stereo not given), the Percent Effect stood at 0.761%.

Regarding `Fc1ccc(-c2nnc(CN3CCn4c(nnc4C4CC4)C3)o2)cc1`, the Percent Effect is -4.82%.

On to `CC(C)c1cc(NC(=O)CN2CCNC(=O)C2)on1`, for which the Percent Effect was -0.0493%.

Take `CN(C)c1ccc(NC(=O)NCc2ccccn2)cn1`: the Percent Effect is -1.7%.

In the case of `CNc1snc(C)c1C(=O)N1CCCC(n2nc(C)cc2C)C1` (stereo not given), the Percent Effect was -9.36%.

On to `COc1ccc(CN2CCC[C@@H]3CN(C(=O)c4ccco4)C[C@@H]32)cc1`, for which the Percent Effect is -4.96%.

As for `O=C(c1cc(Cl)c2c(c1)OCCO2)N1CCCC(n2cncn2)C1` (stereo not given), the Percent Effect was -2.53%.

`CCC(=O)N1CCC(O)(c2ncc(OC)nc2OC)CC1`: the Percent Effect is -1.18%.

Consider `CCCn1ncc2c(C(=O)Nc3n[nH]c(SC)n3)cc(C3CC3)nc21`, for which the Percent Effect is -0.744%.

As for `Cc1nc(CN(C)C2CCN(CCCOc3ccccc3)C2)no1` (stereo not given), the Percent Effect is 0.729%.

With `CCOc1ncccc1NC(=O)NC1CCCN(c2ncccn2)C1` (stereo not given), the Percent Effect is 0.363%.

As for `COC(=O)NCc1cc2n(n1)CCCN(C(C)=O)C2`, the Percent Effect is -9.99%.

`Fc1ccc(CN2CCC(c3n[nH]c4ncccc34)CC2)cc1F`: the Percent Effect is -7.07%.

Turning to `c1ccc(-c2nc(CN3CCc4c(ncn4C4CC4)C3)cs2)cc1`, the Percent Effect was -0.517%.

`Cc1ccc(C(=O)N2CCCC3(CCCC(=O)N3C)C2)cc1F` (stereo not given): the Percent Effect was -2.74%.

In the case of `Cc1nn(C)c(N(C)C)c1CNC(C)c1cccc(OC(C)C)c1` (stereo not given), the Percent Effect worked out at 2.06%.

In the case of `c1csc(-c2nc(CN3CCn4c(nnc4C4CC4)C3)co2)c1`, the Percent Effect was -2.65%.

For the molecule `CCCc1n[nH]cc1C(=O)N1CCC(c2nccn2CCOC)CC1`, the Percent Effect is -7.31%.

With `Cc1cc(C)n2cc(CN3CCCC3Cn3nc(C)nc3C)nc2n1` (stereo not given), the Percent Effect was -6.31%.

In the case of `CN(C)S(=O)(=O)N1CCCC(c2cccc(Cc3ccccc3)n2)C1` (stereo not given), the Percent Effect is -0.482%.

Regarding `CC(C)NC(=O)CC1COC2(CCN(Cc3cccs3)CC2)C1` (stereo not given), the Percent Effect is -3.1%.

`CCc1nc(C2CCCN2C(=O)c2c[nH]c(C)n2)no1` (stereo not given): the Percent Effect was -9.57%.

As for `Cc1cc(NC(=O)NCC2CCOC2)no1` (stereo not given), the Percent Effect came to 0.735%.

`CC(C)(O)CN1CCN(C(=O)c2cccnc2O)CC1`: the Percent Effect is -2.01%.

`CC1(C)OCC(CNC(=O)c2cnn(-c3ccc(Cl)cc3)c2N)O1` (stereo not given): the Percent Effect turned out to be 2.19%.

Turning to `O=c1c2ccccc2nc2n1C(CSc1ccc(Cl)cc1Cl)CN2` (stereo not given), the Percent Effect is -1.78%.

On to `Cc1ccc(CN2CCCn3c(nc(CN4CCCC4)cc3=O)C2)s1`, for which the Percent Effect is -4.72%.

On to `CC(C(=O)N1CCCC1)N1CCC(c2nccn2Cc2cscn2)CC1` (stereo not given), for which the Percent Effect is -2.34%.

Regarding `Cn1ccc(C(=O)NCc2cccc(NC(=O)C3CCC3)c2)cc1=O`, the Percent Effect is -3.75%.

For `c1cc(-c2nc(CN3CCn4c(nnc4C4CC4)C3)cs2)cs1`, the Percent Effect was 0.225%.

For the molecule `Cc1ccc(-c2nc(CN3CCCC(Cn4cncn4)C3)no2)cc1` (stereo not given), the Percent Effect was -6.21%.

For `c1cc(-c2noc(CN3CCn4c(nnc4C4CC4)C3)n2)co1`, the Percent Effect was -1.2%.

In the case of `Cn1cnc2c1CCN(Cc1cccc(C(N)=O)c1)C2`, the Percent Effect was -3.09%.

As for `CCn1ccnc1CN(C)CC1CCCN1c1cccnn1` (stereo not given), the Percent Effect is -2.58%.

Take `CNc1cc(C2CCCN2C(=O)c2ccc3oc(=O)n(C)c3c2)ccn1` (stereo not given): the Percent Effect is -1.24%.

For the molecule `Cc1cccc(N2CCN(C(=O)Nc3cnn(CC(N)=O)c3)CC2)c1`, the Percent Effect amounted to 0.381%.

Consider `CC(C)c1cc(N2CCC(N)CC2)n2nccc2n1`, for which the Percent Effect is -7.82%.
